# The campaign covered roughly 10,000 compounds. About 25 (0.2%) were called active.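 The calls were made as follows: active = compound among top-ranked inhibitors of TNF-induced VCAM-1 adhesion protein staining, with the hit upheld by image or statistical review; inactive = the rest, including hits rejected on review.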 The sample as a whole holds a higher share of actives than the screen did.
# Experiment: suppression of endothelial VCAM-1 upregulation – cell-based, plate reader, pooled HUVEC, TNFa stimulus (AID 454)
# Details: HUVEC TNFa-induced VCAM-1 surface immunofluorescence; hits give high values,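 compound tested at 5 µM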
row,Compound,inhibition
1,Cc1cccc(C2=NCC(=O)N(CC(=O)NCc3ccco3)c3sc4c(c32)CCCC4)c1,78.7% (active)
2,O=C(CN1C(=O)CN=C(c2ccccc2)c2ccccc21)NCc1ccco1,inactive
3,CCOc1ccc(C2SCC(=O)Nc3c2c(=O)[nH]n3C2CCCCCC2)cc1 (stereo not given),inactive
4,O=C(Cn1cc(C(=O)c2ccccc2)c2ccccc21)NCc1ccco1,inactive
5,COc1ccc(CCn2c(O)c(C=NCc3cccnc3)c(=O)[nH]c2=O)cc1OC,inactive

# Reference: PubChem BioAssay AID454 (Sanford-Burnham Center for Chemical Genomics, 2006)
